Results from PubChem BioAssay (NCATS).
Unmarked numbers belong to inactive results. Inconclusive results are not listed. Calls of active or inactive are those of the source. Unless noted, the call rests on the fitted dose curve; in most records, active means well fitted curve in either direction with a large enough effect (not every such curve was filed as active); inconclusive means small, poorly fitted or top-dose-only effect, or another doubt; inactive means flat fitted curve, though single readings scatter.

What was measured:
[1] = AP1 Signaling Pathway (AID 357); conditions: ME-180 AP-1-bla reporter, EGF-induced, beta-lactamase ratio, 5 h; at 7.69 µM (top of the series) unless noted;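 further: ME-180 reporter cells stimulated with EGF at its EC50 level; on the % scale 0 is the no-effect control and ±100 the full control effect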
In short: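 Beta-lactamase reporter under AP-1 response element, ME-180 background. Stimulus: EC50 EGF. Compound exposure 5 h, 37 °C. Detection: CCF4, 2.5 h RT, 460/530 nm. Values: AC50 from titration.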

[2] = molecular target: Cytochrome P450 1A2 (Homo sapiens) (UniProt P05177); experiment: p450-cyp1a2 (AID 410; calls by dose curve; further: potency means the concentration at half of the fitted maximal effect;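 on activity change, negative = inhibition: -100% = full effect of reference inhibitor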)
Cytochrome P450 1A2 (Homo sapiens), sequence (P05177 whole entry, looked up): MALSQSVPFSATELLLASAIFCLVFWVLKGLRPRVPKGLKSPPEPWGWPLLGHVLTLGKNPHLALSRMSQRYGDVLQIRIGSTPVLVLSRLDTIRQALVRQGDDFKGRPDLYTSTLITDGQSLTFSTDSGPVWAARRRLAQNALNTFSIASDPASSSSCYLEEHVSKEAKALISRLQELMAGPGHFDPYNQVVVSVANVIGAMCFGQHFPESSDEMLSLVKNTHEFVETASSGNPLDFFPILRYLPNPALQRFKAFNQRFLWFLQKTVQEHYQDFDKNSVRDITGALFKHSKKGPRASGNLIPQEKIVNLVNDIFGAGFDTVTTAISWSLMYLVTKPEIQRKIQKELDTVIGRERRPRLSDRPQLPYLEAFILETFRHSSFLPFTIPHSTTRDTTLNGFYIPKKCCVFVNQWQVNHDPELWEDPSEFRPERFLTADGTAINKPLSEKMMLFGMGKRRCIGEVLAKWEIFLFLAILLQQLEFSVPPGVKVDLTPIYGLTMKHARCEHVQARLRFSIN
In short: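 Luminescent readout of luciferin formed from Luciferin-ME by human CYP1A2; data normalized against complete inhibition by 57 uM furafylline. Enzyme 20nM, substrate 100uM at Km, 100mM KPO4 buffer, 60 min reaction at room temperature.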

[3] = NFAT Signaling Pathway (AID 444); conditions: Jurkat NFAT-bla M1, carbachol, beta-lactamase ratio, 5 h; at 7.69 µM (top of the series) unless noted;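 further: carbachol stimulus at about its EC50 of 1 µM final; on the % scale 0 is the no-effect control and ±100 the full control effect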
In short: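 Jurkat cells with NFAT-driven β-lactamase reporter and co-expressed M1 receptor, stimulated with carbachol (final 1 uM, ~EC50), compound titration, 5 h at 37 °C. CCF4 loaded 1 h at RT; 460/530 nm ratio gave %activity and AC50.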

[4] = molecular target: Glucocorticoid receptor (Homo sapiens) (UniProt P04150); experiment: GR-GFP Redistribution (AID 450;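 active means compounds whose dose series gives a full or clear partial fitted curve of increased nuclear translocation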; further: potency means the concentration at half of the fitted maximal effect); conditions: U2OS GR-GFP nuclear translocation, laser cytometry, 2 h
Glucocorticoid receptor (Homo sapiens), sequence (P04150 whole entry, looked up, the tested form may be a part): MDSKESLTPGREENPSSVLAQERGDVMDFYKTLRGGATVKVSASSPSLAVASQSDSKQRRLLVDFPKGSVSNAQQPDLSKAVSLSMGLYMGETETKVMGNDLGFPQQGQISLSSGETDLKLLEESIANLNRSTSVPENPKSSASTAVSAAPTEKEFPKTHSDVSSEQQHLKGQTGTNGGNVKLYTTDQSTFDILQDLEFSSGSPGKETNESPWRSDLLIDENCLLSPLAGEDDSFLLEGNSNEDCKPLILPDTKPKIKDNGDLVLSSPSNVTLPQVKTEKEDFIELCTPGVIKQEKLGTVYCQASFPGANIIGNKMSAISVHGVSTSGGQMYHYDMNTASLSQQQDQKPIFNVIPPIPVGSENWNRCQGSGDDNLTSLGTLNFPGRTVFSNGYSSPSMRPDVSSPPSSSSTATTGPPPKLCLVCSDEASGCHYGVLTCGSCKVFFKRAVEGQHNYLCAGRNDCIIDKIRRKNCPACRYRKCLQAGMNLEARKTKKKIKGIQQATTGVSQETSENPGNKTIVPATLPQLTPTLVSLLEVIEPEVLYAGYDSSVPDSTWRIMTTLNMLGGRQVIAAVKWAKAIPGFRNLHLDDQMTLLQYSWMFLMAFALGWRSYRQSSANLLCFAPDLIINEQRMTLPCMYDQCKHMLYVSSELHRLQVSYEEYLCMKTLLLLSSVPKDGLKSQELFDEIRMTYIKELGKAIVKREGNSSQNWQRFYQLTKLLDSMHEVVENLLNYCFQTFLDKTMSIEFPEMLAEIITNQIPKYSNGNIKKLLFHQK

[5] = molecular target: Glucocorticoid receptor (Homo sapiens) (UniProt P04150); experiment: GR-EFC Redistribution (AID 451; calls by dose curve; further: potency means the concentration at half of the fitted maximal effect); conditions: CHO-K1 GR-EFC translocation, beta-gal luminescence, 2 h
In short: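 CHO-K1 cells expressing nuclear EA and GR-ED fragments of b-gal; compounds titrated up to 46 uM final, 2 h at 37 C. GR nuclear translocation read as complemented b-gal luminescence after 1 h RT detection.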

[6] = molecular target: Mitogen-activated protein kinase 10 (Mus musculus) (UniProt Q61831); experiment: JNK3 AlphaScreen Assay (AID 530);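 further: kinase came from lysate of stimulated human HepG2 cells; signal reports phosphorylation of biotinylated GST-cJun 1-79 at Ser73 with 10 µM ATP; on the % scale 0 is the no-effect control and ±100 the full control effect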
In short: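 Pre-activated (IL-1β/TNFα) JNK3 in HepG2 lysates phosphorylates biotin-GST-cJun(1-79), 10 uM ATP; anti-phospho-cJun(Ser73) AlphaScreen read at room temperature, pH 7.6 Tris buffer. Compounds pre-incubated 15 min as titrations.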

[7] = molecular target: 3',5'-cyclic-AMP phosphodiesterase 4B (Homo sapiens) (UniProt Q07343); experiment: qHTS Assay for Inhibitors of PDE-IV (AID 607; active means well fitted activation curve with a large enough effect in the main read-out, with a control signal flat, not every such curve was filed as active; further: % of control where 0% means no effect)
3',5'-cyclic-AMP phosphodiesterase 4B (Homo sapiens), sequence (Q07343 whole entry, looked up): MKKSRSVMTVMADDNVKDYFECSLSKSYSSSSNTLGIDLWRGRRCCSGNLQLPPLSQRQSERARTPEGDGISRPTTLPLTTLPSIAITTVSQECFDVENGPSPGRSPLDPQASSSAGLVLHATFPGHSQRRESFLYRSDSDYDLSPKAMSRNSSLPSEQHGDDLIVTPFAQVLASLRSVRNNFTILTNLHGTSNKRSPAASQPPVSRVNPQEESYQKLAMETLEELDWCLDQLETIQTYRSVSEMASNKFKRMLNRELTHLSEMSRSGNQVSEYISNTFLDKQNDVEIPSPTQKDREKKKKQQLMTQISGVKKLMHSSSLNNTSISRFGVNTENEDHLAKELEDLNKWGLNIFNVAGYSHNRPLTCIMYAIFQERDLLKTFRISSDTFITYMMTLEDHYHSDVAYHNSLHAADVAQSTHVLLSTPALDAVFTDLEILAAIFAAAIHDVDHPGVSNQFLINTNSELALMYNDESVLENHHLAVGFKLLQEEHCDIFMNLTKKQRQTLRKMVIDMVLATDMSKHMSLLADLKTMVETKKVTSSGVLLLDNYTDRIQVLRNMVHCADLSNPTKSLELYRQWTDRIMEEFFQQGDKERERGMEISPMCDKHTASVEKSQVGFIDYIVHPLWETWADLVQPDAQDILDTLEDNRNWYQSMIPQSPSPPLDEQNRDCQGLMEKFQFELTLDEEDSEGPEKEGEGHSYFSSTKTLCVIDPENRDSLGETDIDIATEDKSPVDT
In short: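 ACTOne HEK293 cells carry a modified cAMP-gated CNG channel and express endogenous PDE4; plated 1000 cells/well, compounds up to 22.9 uM final. Membrane-potential dye fluorescence (ex 535/em 590) was read; parental cells received 10 uM forskolin + 100 uM RO 20-1724.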

[8] = Stat Signaling Pathway (AID 446); conditions: ME-180 SIE beta-lactamase reporter, IL-6 stimulated, 5 h; at 7.69 µM (top of the series) unless noted;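 further: ME-180 cervical cancer cells given 40 pM IL-6 alongside compound; SIE-controlled beta-lactamase reporter measured as 460/530 nm FRET emission ratio; on the % scale 0 is the no-effect control and ±100 the full control effect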
In short: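 ME-180 SIE-bla cells; overnight plating; cpd + IL-6 40 pM, 5 h, 37 C; LiveBLAzer 2.5 h RT; 460/530 nm emission ratio. Normalized to 300 pM IL-6 and 125 nM JAK inhibitor controls.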

[9] = molecular target: Pyruvate kinase (Leishmania mexicana) (UniProt Q27686); experiment: qHTS Validation Assay for Inhibitors of Leishmania Mexicana Pyruvate Kinase (AID 945; active means well fitted curve in the direction sought with a large enough effect; an effect the other way counts as inactive or inconclusive;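 further: 0% = DMSO only neutral control wells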)
Pyruvate kinase (Leishmania mexicana), sequence (Q27686 2-499 E452W): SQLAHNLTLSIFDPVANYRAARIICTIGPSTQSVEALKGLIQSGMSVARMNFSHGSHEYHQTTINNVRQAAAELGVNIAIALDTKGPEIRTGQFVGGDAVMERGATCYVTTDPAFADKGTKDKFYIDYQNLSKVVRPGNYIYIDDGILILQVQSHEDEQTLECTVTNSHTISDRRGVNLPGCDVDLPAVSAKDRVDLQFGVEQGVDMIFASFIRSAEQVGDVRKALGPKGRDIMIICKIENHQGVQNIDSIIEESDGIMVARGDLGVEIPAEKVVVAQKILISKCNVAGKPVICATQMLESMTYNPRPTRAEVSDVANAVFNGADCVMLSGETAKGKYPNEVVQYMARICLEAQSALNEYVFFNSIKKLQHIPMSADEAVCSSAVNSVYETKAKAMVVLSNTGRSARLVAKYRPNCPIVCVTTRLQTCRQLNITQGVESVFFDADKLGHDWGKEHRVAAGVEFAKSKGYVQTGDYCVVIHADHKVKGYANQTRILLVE
In short: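 Luminescent ATP detection (PKLight) after a 1 h room-temperature reaction of 0.2 nM LmPYK E451W mutant with 0.5 mM PEP and 0.1 mM ADP at pH 7.2. Activity is normalized to DMSO-only control wells.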

[10] = molecular target: Pyruvate kinase PKM (Homo sapiens) (UniProt P14618); experiment: qHTS Assay for Activators of Human Muscle Pyruvate Kinase (AID 954; active means well fitted curve in the direction sought with a large enough effect, not every such curve was filed as active;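 further: 0% = uninhibited enzyme and -100% = no enzyme or full thiadiazolimine inhibition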)
Pyruvate kinase PKM (Homo sapiens), sequence (P14618 whole entry, looked up): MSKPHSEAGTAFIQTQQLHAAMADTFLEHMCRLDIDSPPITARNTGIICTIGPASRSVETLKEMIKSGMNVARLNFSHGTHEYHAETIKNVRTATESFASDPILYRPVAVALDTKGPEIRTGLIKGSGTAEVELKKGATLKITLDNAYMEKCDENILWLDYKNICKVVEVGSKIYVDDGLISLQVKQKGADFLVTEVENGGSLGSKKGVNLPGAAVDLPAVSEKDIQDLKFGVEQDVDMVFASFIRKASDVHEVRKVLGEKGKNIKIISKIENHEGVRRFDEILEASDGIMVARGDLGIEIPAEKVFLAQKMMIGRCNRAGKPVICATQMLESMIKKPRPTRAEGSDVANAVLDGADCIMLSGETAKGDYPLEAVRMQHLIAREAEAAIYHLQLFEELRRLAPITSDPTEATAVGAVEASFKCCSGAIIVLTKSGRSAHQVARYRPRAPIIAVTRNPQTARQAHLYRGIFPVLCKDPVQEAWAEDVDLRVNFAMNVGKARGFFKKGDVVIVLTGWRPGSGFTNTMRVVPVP
In short: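 Luminescence from a luciferase ATP-detection/stop reagent reported PKM2 activity. Reactions contained 0.1 nM purified human enzyme, 0.5 mM PEP, 0.1 mM ADP and 7 mM MgCl2 at pH 7.2, run 1 h at RT.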

[11] = molecular target: Alpha-galactosidase A (Homo sapiens) (UniProt P06280); experiment: Counterscreen for Glucocerebrosidase Inhibitors: qHTS Assay for Human alpha-Galactosidase at pH 4.5 (AID 992; active means well fitted curve in the direction sought with a large enough effect; an effect the other way counts as inactive or inconclusive; further: 0% is about no effect)
Alpha-galactosidase A (Homo sapiens), sequence (P06280 whole entry, looked up): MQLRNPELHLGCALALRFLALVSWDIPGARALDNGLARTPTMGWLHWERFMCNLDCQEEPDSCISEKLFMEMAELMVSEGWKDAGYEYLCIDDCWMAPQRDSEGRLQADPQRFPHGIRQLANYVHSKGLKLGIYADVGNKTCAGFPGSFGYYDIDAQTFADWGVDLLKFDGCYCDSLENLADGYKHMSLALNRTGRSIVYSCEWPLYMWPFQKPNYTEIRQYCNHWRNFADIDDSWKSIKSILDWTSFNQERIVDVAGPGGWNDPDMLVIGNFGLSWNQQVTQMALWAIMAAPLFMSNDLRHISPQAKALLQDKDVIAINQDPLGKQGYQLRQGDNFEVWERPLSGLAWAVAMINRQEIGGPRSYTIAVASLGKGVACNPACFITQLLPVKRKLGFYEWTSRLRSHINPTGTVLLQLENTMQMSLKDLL
In short: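 Enzyme at 2 nM final was combined with compound (0.7 nM to 77 uM) and 80 uM 4-methylumbelliferyl alpha-D-galactopyranoside in 50 mM citric acid, 0.005% Tween-20, pH 4.5. After 20 min at room temperature, fluorescence was read (Ex 365/Em 440 nm); AC50 came from Hill fits.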

[12] = molecular target: alpha-glucosidase (Oryza sativa, rice) (UniProt Q653V4); experiment: Counterscreen for Glucocerebrosidase Inhibitors: qHTS Assay for Rice alpha-Glucosidase at pH 5.0 (AID 997; active means well fitted curve in the direction sought with a large enough effect; an effect the other way counts as inactive or inconclusive;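 further: 0% = full activity with enzyme and -100% = basal without enzyme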)
In short: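 Rice alpha-glucosidase (4 nM final) with 400 uM 4-methylumbelliferyl-alpha-D-glucopyranoside in citrate buffer pH 5.0, 20 min at room temperature, stopped at pH 10; fluorescence 365/440 nm, compounds 0.7 nM–77 uM, AC50 from Hill fits.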

[13] = molecular target: Guanine nucleotide-binding protein G(i) subunit alpha-1 (Homo sapiens) (UniProt P63096); experiment: qHTS Assay for Inhibitors of RGS12 GoLoco Motif Activity (Green Fluorophore) (AID 879; active means well fitted curve in the direction sought with a large enough effect; an effect the other way counts as inactive or inconclusive;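 further: 0% = labeled peptide with Gαi1 and full inhibition = labeled peptide alone without protein; negative values mean loss of peptide binding seen as reduced polarization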)
Guanine nucleotide-binding protein G(i) subunit alpha-1 (Homo sapiens), sequence (P63096 whole entry, looked up): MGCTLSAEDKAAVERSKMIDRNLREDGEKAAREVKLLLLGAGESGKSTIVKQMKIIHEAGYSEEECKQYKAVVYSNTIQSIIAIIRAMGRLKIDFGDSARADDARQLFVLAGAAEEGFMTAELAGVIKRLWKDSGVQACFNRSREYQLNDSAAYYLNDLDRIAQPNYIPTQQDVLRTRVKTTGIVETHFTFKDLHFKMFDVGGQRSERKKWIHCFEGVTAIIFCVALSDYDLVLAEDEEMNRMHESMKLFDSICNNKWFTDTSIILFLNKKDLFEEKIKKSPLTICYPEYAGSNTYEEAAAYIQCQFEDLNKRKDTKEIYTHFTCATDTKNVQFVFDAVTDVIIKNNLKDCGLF
In short: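 Fluorescence polarization assay: 50 nM Gαi1 with 10 nM FITC-labeled RGS12 GoLoco peptide in 10 mM Tris pH 7.5, 150 mM NaCl, 0.1 mM GDP, 0.05% NP40, 10 min at room temperature with compound.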

With `COC(=O)[C@@H]1[C@H]2C[C@H]3c4[nH]c5cc(OC)ccc5c4CCN3C[C@@H]2C[C@@H](OC(=O)c2cc(OC)c(OC)c(OC)c2)[C@@H]1OC` the activity change, negative = inhibition [1] was -23.7% [at 38 µM], the Potency [2] was 15.8 µM (active) and the activity change, negative = inhibition [3] was 3.19% [at 38 µM]. For the same molecule, the Potency [4] was > 46 µM, the Potency [5] was > 46 µM and the Potency [6] was “inactive”. For the same molecule, the Potency [7] was “inactive”.
With `Nc1ccn([C@H]2CC[C@H](CO)O2)c(=O)n1` the activity change, negative = inhibition [1] was 15.8% [at 38 µM], the Potency [2] was “inactive” and the activity change, negative = inhibition [3] was 5.71% [at 38 µM]. The activity, negative = inhibition [8] was -0.228% [at 38 µM], the Potency [6] was “inactive” and the Potency [7] was “inactive”.
In the case of `C#C[C@@]1(O)CC[C@H]2[C@H]3CCC4=Cc5oncc5C[C@]4(C)[C@@H]3CC[C@@]21C`, the activity change, negative = inhibition [1] is reported as -22.8% [at 38 µM], the Potency [2] is reported as 12.6 µM (active) and the activity, negative = inhibition [8] is reported as 6.25% [at 38 µM]. For the same molecule, the Potency [4] was > 46 µM, the Potency [5] was > 46 µM and the Potency [6] was “inactive”.
In the case of `Cc1ccc(SCN2CCCCC2)cc1` (tested in a mixture with another compound), the activity change, negative = inhibition [1] is reported as -5.94%, the Potency [2] is reported as 3.98 µM (active) and the activity change, negative = inhibition [3] is reported as 16.7%. The Potency [4] was > 46 µM, the Potency [5] was > 9.22 µM and the Potency [6] was “inactive”. The Potency [7] was “inactive”.
For `CCNc1ncc2nc(-c3ccccc3)c(=O)n(C3CC3)c2n1`, the activity change, negative = inhibition [1] was -3.39%, the Potency [2] was 2.51 µM (active) and the activity change, negative = inhibition [3] was 23.2%. For the same molecule, the Potency [4] was > 9.22 µM, the Potency [5] was > 46 µM and the Potency [6] was “inactive”.
In the case of `CC[C@H](C)[C@@H]1O[C@]2(CC[C@@H]1C)C[C@H]1C[C@H](CC=C(C)[C@@H](O[C@H]3C[C@H](OC)[C@H](O[C@H]4C[C@H](OC)[C@H](O)[C@H](C)O4)[C@H](C)O3)[C@@H](C)C=CC=C3CO[C@@H]4[C@@H](O)C(C)=C[C@H](C(=O)O1)[C@@]34O)O2`, the activity change, negative = inhibition [1] is reported as -14% [at 38 µM], the Potency [2] is reported as “inactive” and the activity change, negative = inhibition [3] is reported as -10.6% [at 38 µM]. For the same molecule, the Potency [4] was > 46 µM, the Potency [5] was > 46 µM and the Potency [7] was “inactive”. The outcome [9] was “inactive”, the outcome [10] was “inactive” and the outcome [11] was “inactive”. For the same molecule, the Potency [12] was “inactive”.
With `N[C@H](CCCC(=O)O)C(=O)O` the activity change, negative = inhibition [1] was 3.41% [at 38 µM], the Potency [2] was “inactive” and the activity, negative = inhibition [8] was -3.61% [at 38 µM]. For the same molecule, the Potency [4] was > 46 µM, the Potency [5] was > 46 µM and the Potency [6] was “inactive”. For the same molecule, the Potency [7] was “inactive”, the outcome [13] was “inactive” and the outcome [9] was “inactive”. The outcome [10] was “inactive”, the outcome [11] was “inactive” and the Potency [12] was “inactive”.
In the case of `O=S(=O)(O)c1ccc(N=Nc2ccccc2)cc1`, the activity change, negative = inhibition [1] is reported as -9.23%, the activity change, negative = inhibition [3] is reported as 7.04% and the activity, negative = inhibition [8] is reported as 0.896%. For the same molecule, the Potency [4] was > 46 µM, the Potency [5] was > 9.22 µM and the Potency [6] was “inactive”. The Potency [7] was “inactive”.
With `C[C@@H](COc1ccc(/C=C\c2ccccc2)cc1)[N+](C)(C)C` the activity change, negative = inhibition [1] was -11.9% [at 38 µM], the Potency [2] was “inactive” and the activity, negative = inhibition [8] was -2.8% [at 38 µM]. For the same molecule, the Potency [4] was > 46 µM, the Potency [5] was > 46 µM and the Potency [6] was “inactive”. For the same molecule, the Potency [7] was “inactive”, the outcome [13] was “inactive” and the outcome [9] was “inactive”. For the same molecule, the outcome [10] was “inactive”, the outcome [11] was “inactive” and the Potency [12] was “inactive”.
For `C[C@@]12C[C@H](O)[C@@H]3[C@H](CCC4=CC(=O)CC[C@]43C)[C@H]1CC[C@@H]2c1csc(-c2ccccc2)n1`, the activity change, negative = inhibition [1] was -1.5%, the activity, negative = inhibition [8] was -6.13% and the Potency [4] was > 46 µM. The Potency [5] was > 9.22 µM, the Potency [6] was “inactive” and the Potency [7] was “inactive”.
`O=C(O)/C(Cc1cn[nH]n1)=N\O` gave an activity change, negative = inhibition [1] of 16.4%, an activity change, negative = inhibition [3] of 0.206% and an activity, negative = inhibition [8] of 1.63%. The Potency [5] was > 9.22 µM, the Potency [6] was “inactive” and the Potency [7] was “inactive”.
`CN[C@@H](CC(C)C)C(=O)N[C@@H]1C(=O)N[C@H](CC(N)=O)C(=O)N[C@H]2C(=O)N[C@H]3C(=O)N[C@H](C(=O)N[C@H](C(=O)O)c4cc(O)cc(O)c4-c4cc3ccc4O)[C@H](O)c3ccc(c(Cl)c3)Oc3cc2cc(c3O[C@@H]2O[C@@H](CO)[C@@H](O)[C@@H](O)[C@H]2O[C@H]2C[C@](C)(N)[C@H](O)[C@H](C)O2)Oc2ccc(cc2Cl)[C@@H]1O` gave an activity change, negative = inhibition [1] of -0.977% [at 38 µM], an activity change, negative = inhibition [3] of 0.625% [at 38 µM] and an activity, negative = inhibition [8] of 4.5% [at 38 µM]. For the same molecule, the Potency [4] was > 46 µM, the Potency [5] was > 46 µM and the Potency [6] was “inactive”. For the same molecule, the Potency [7] was “inactive”, the outcome [13] was “inactive” and the outcome [9] was “inactive”. The outcome [10] was “inactive”, the outcome [11] was “inactive” and the Potency [12] was “inactive”.
For `COC(=O)[C@](C)(N)Cc1ccc(O)cc1`, the activity change, negative = inhibition [1] was 9.7% [at 38 µM], the Potency [2] was “inactive” and the activity, negative = inhibition [8] was -6.8% [at 38 µM]. The Potency [5] was > 46 µM, the Potency [6] was “inactive” and the Potency [7] was “inactive”. The outcome [13] was “inactive”, the outcome [9] was “inactive” and the outcome [10] was “inactive”. The outcome [11] was “inactive” and the Potency [12] was “inactive”.
In the case of `O=C(O)c1ccc(NCc2nc3cc4ccccc4cc3[nH]2)cc1`, the activity change, negative = inhibition [1] is reported as -5.67%, the activity change, negative = inhibition [3] is reported as 14.2% and the activity, negative = inhibition [8] is reported as -2.42%. The Potency [4] was > 46 µM, the Potency [5] was > 9.22 µM and the Potency [6] was “inactive”. For the same molecule, the Potency [7] was “inactive”.
In the case of `O=C1C(=O)c2ccccc2C(O)=C1Cc1ccccc1`, the activity change, negative = inhibition [1] is reported as -5.11%, the activity change, negative = inhibition [3] is reported as 4.13% and the activity, negative = inhibition [8] is reported as -11.8%. For the same molecule, the Potency [4] was > 46 µM, the Potency [5] was > 9.22 µM and the Potency [6] was “inactive”. The Potency [7] was “inactive”.
For `CS(=O)(=O)Nc1ccc(Nc2c3ccccc3nc3ccccc23)cc1`, the activity change, negative = inhibition [1] was 0.883%, the Potency [2] was 3.98 µM (active) and the activity, negative = inhibition [8] was 25.9%. The Potency [4] was > 46 µM, the Potency [5] was > 9.22 µM and the Potency [6] was “inactive”. The Potency [7] was “inactive”.
For `O=S(=O)(c1ccc2ccccc2c1)N1CCN(S(=O)(=O)c2ccc3ccccc3c2)CC1`, the activity change, negative = inhibition [1] was -2.95%, the activity change, negative = inhibition [3] was -5.78% and the activity, negative = inhibition [8] was 0.106%. The Potency [4] was > 46 µM, the Potency [5] was > 9.22 µM and the Potency [6] was “inactive”. The Potency [7] was “inactive”.
